Most compounds without a hit are left out; they make up all but 9.9% or so of the library.
Tau fibril ThT: blocks human tau fibril formation measured by thioflavin T. 2.1% of 270,000 active. AID 1460. P10636. Potency, µM (top dose mostly 57.4 µM), for inactives: at the top dose activity, negative = inhibition, actives largely listed as inhibitors. recombinant tau K18 P301L, heparin-induced fibrillization, ThT fluorescence; active = well fitted curve in the direction sought with a large enough effect; inconclusive = small, poorly fitted or top-dose-only effect, or another doubt; inactive = no such curve, though single readings can be large; an effect the other way counts as inactive or inconclusive; also: nearly all actives have a fitted effect of over 55% in size
Target sequence (P10636 561-689 P618L limits assumed): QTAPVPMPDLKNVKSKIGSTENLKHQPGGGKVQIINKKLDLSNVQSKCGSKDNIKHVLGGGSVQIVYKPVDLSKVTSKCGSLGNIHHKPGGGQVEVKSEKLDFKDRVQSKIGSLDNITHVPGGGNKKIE
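K18 P301L tau (15 uM + 0.24 uM Alexa 594-tagged), heparin 20 uM, NaOAc pH 7, 6 h 37 C; ThT 30 uM, 1 h RT, ex 450/em 510 nm.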
HPGD inh: inhibitors of human 15-hydroxyprostaglandin dehydrogenase (HPGD); AID 894; 4.3% of 150,000 active; purified HPGD, NADH fluorescence kinetic, PGE2 substrate; Potency, µM, for inactives: top-dose activity change, negative = inhibition, usual class: inhibitors; P15428
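NADH formation kinetics: reaction with 30 uM PGE2 and 1 mM NAD+ (final), 20 nM enzyme, Tris-HCl pH 8 with Tween 20, after 15 min compound preincubation at room temperature. Fluorescence change, last versus first of five reads.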
JMJD2E inh: JMJD2E (human) inhibition; JMJD2E catalytic domain, FDH-coupled NADH fluorescence (FDH is formaldehyde dehydrogenase); Potency, µM (top dose mostly 57.1 µM), without a hit: at the top dose activity change, negative = inhibition, most hits filed as inhibitors; 1.6% of 230,000 active; AID 2147;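 also: 0% = wells with enzyme and -100% = buffer wells without enzyme; nearly all actives have a fitted effect of over 50% in size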
Target sequence (B2RXH2 1-337 limits assumed): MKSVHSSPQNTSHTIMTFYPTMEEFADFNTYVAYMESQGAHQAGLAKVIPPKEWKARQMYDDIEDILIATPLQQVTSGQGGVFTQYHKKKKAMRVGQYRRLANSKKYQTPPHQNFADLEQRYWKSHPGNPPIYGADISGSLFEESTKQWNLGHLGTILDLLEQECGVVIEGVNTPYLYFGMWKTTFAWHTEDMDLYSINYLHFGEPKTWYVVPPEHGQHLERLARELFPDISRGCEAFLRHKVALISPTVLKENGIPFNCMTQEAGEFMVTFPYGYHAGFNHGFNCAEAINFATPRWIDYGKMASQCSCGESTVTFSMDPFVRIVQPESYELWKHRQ
ALDH1A1 inh: blocks purified human ALDH1A1 activity. P00352. Purified ALDH1A1, NADH fluorescence, propionaldehyde substrate. Potency, µM (titrated, usually from 75.3 µM), for the others: at the top dose activity, negative = inhibition, actives largely listed as inhibitors. 7.3% of 220,000 active. AID 1030;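 also: plate controls were no enzyme wells and a reference inhibitor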
Tau fluor counter: counter-screen for tau fibril formation inhibitors; tau K18 P301L Alexa594 fluorescence, heparin fibrillization; Potency, µM (series often up to 57.7 µM), inactives show at the top dose activity change, negative = decrease; 0.93% of 280,000 active; AID 1463; active = well fitted curve in the direction sought with a large enough effect; inconclusive = small, poorly fitted or top-dose-only effect, or another doubt; inactive = no such curve, though single readings can be large; an effect the other way counts as inactive or inconclusive; also: nearly all actives have a fitted effect of over 55% in size
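Human tau K18 P301L (15 uM unlabeled, 0.24 uM Alexa 594-labeled) in 100 mM sodium acetate pH 7 with 20 uM heparin, 6 hr at 37 C. ThT 30 uM added, 1 hr ambient; Alexa 594 FP and total fluorescence read at 555/632 nm.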
Tau fibril FP: blocks human tau fibril formation measured by polarization. Potency, µM (series often up to 57.7 µM), for the others: at the top dose activity, negative = inhibition, usual class: inhibitors. K18 P301L tau heparin fibrillization, Alexa594 FP, 6 h. 0.39% of 280,000 active. P10636; active = well fitted curve in the direction sought with a large enough effect; inconclusive = small, poorly fitted or top-dose-only effect, or another doubt; inactive = no such curve, though single readings can be large; an effect the other way counts as inactive or inconclusive; also: nearly all actives have a fitted effect of over 55% in size
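FP of Alexa 594-tau after heparin (20 uM) induction. Substrate: human K18 P301L, 15 uM unlabeled, 0.24 uM labeled. Buffer 100 mM sodium acetate pH 7. 6 hr, 37 C.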
* marks the source's active call; other numbers are inactive results; ? = inconclusive; / = not tested or not shown; [ ] = remark or other dose. Unless noted, calls follow the shape of the dose curve; as a rule, active = well fitted inhibition curve with a large enough effect (not every such curve was filed as active); inconclusive = small, poorly fitted or top-dose-only effect, or another doubt; inactive = no such curve, though single readings can be large or run the other way. Unless noted, % is scaled to controls: 0 for no effect and ±100 for the full control effect; potency is read from the fitted curve at half-maximal effect.

SMILES	Tau fibril ThT	HPGD inh	JMJD2E inh	ALDH1A1 inh	Tau fluor counter	Tau fibril FP
C#C[C@@]1(O)CC[C@@H]2[C@@H]3CCC4=CC(=O)CC[C@@]4(C)[C@H]3CC[C@]21C	/	-2%	-2%[25.5 µM]	-4%[20.9 µM]	/	/
CN1C(=O)c2ccccc2Sc2ccc(NC(=O)c3ccc(C(F)(F)F)cc3)cc21	14%	/	/	/	-12%	?
c1ccc(-c2nc(N3CCOCC3)s[n+]2-c2ccccc2)cc1	?	10µM*	-10%	1.8µM*	-7%	1%
CN(C)c1ncc(/C=C2/C(=O)NC(=S)N(C3CCCCC3)C2=O)cn1	?	/	-14%	?	-15%	4%
CCCCNC(=O)/C(C#N)=c1\s/c(=C\c2ccccc2OC(F)F)c(=O)n1CCCOC	2%	-23%	-9%	?	-2%	3%
CCc1ccc(-c2nc(CN3CCCC(C(=O)NCc4ccc(C)cc4)C3)c(C)o2)cc1 (configuration not stated)	?	/	/	/	-9%	-3%
Cc1ccc(-c2cn3c(=S)[nH]nc3s2)cc1	-19%	28µM*	6.3µM*	?	-17%	1%
COC(=O)[C@H]1[C@H](c2ccccc2)C(=O)[C@@]2(O)c3ccccc3O[C@@]12c1ccccc1	-10%[11.5 µM]	/	/	1%[13.5 µM]	-20%[11.6 µM]	-15%[11.6 µM]
CCN(CC)C(=O)C(C(=O)c1cccc([N+](=O)[O-])c1)n1cc(Cl)ccc1=O (configuration not stated)	0%	/	-17%	18µM*	0%	-2%
CCC(C)N1C(=O)/C(=C\c2cc3c4c(c2)CCCN4CCC3)C(=O)NC1=S (configuration not stated)	?	22µM*	?	0.32µM*	-13%	-12%
O=C(N1CCOCC1)C1(c2ccccc2)CCNCC1	/	1%	/	12%[13.5 µM]	/	/
CN1CC[C@@]2(C)c3cc(OC(=O)Nc4ccccc4)ccc3N(C)[C@@H]12	32µM*	/	/	11µM*	?	?
CCCCCCCCCCCCCC(=O)OC1C(C)[C@@]2(O)C(C=C(CO)C[C@]3(O)C(=O)C(C)=C[C@H]23)[C@@H]2C(C)(C)[C@]12OC(C)=O (some centres not stated)	-2%	-11%	?	?	-7%	-7%
CCCn1c(=O)c2[nH]c(C3CCCC3)nc2n(CCCOC(=O)c2ccc(S(=O)(=O)F)cc2)c1=O	-13%	-10%	4%	11µM*	-10%	-13%
COC(=O)NC/C=C\c1nc(CC/C=C\C(=O)O[C@H]2C[C@H]3CC(=O)O[C@@H](/C=C\CC(C)C)C[C@@H]4CC[C@H](C)[C@H](C[C@@H](OC)C[C@H](C2)O3)O4)co1	4%[11.5 µM]	/	/	-2%[13.5 µM]	1%[11.6 µM]	2%[11.6 µM]
N#CC(C#N)=Cc1ccc([N+](=O)[O-])c(O)c1	25µM*	16µM*	?	16µM*	?	?
O=C(CCCN1CCC2(CC1)C(=O)N(Cc1cccc(F)c1)CN2c1ccccc1)c1ccc(F)cc1	?	-9%	-2%	-4%	?	-8%
O=C(O)c1ccccc1C(=O)O	/	-11%	/	28µM*	/	/
COc1cc(N2CCOCC2)ccc1C=C1C(=O)NC(=O)NC1=O	-1%	32µM*	-5%	13µM*	-1%	9%
Cc1ccccc1CN1CCNCC1	0%	/	3%	14%	-8%	-4%
CCOC(=O)C1=C(C)OC(N)=C(C#N)C12C(=O)N(C)c1ccccc12 (configuration not stated)	-1%	-7%	-9%	6%	0%	-1%
CCC(C)N1C(=O)/C(=C\c2ccc(N3CCCCCC3)cc2)C(=O)NC1=S (configuration not stated)	?	20µM*	?	0.13µM*	-6%	-7%
O=C(CCl)c1ccccc1	/	-7%	/	0.079µM*	/	/
CCOP(=S)(OCC)SCSC(C)(C)C	/	-9%	/	?	/	/
O=c1cc(CO)occ1O	-3%	-2%	25µM*	-2%	-3%	-5%
CN(N=O)c1cc(O)ccc1O	11µM*	14µM*	0%	20µM*	?	?
CC1O[C@@H](OC2CC[C@@]3(C=O)C4CC[C@]5(C)C(C6=CC(=O)OC6)CC[C@@]5(O)C4CC[C@]3(O)C2)C(O)C(O)C1O (some centres not stated)	8%	-7%	3%	7%	5%	3%
COC[C@H]1OC(=O)c2coc3c2[C@@]1(C)C1=C(C3=O)[C@@H]2CCC(=O)[C@@]2(C)C[C@H]1OC(C)=O	14µM*	/	/	?	?	25µM*

Screening data (PubChem)
